In PubChem BioAssay (NCI):
This is part of a sample that, as a whole, favours compounds with a hit. Of some 83,000 tested, about 20% had one in any assay.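 A percent growth of 40 corresponds to 60% growth inhibition; 0 means no net growth; -100 means all cells died. Active threshold: below 10.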 Active and inactive are the calls of the source.

Legend:
Experiment in all cases: NCI-60 one-dose screen, 48 h (100 = growth as untreated, 0 = no growth, -100 = all killed)
Settings in all cases: 10 µM unless noted
NCI-H23 lung = system: NCI-H23 lung
NCI-H322M lung = system: NCI-H322M lung
HOP-62 NSCLC = system: HOP-62 NSCLC
NCI-H460 lung = system: NCI-H460 lung
NCI-H522 lung = system: NCI-H522 lung
A549/ATCC NSCLC = system: A549/ATCC NSCLC
786-0 renal = system: 786-0 renal
COLO 205 colon = system: COLO 205 colon
DU-145 prostate = system: DU-145 prostate
K-562 leukemia = system: K-562 leukemia
MALME-3M melanoma = system: MALME-3M melanoma
MDA-MB-231 breast = system: MDA-MB-231 breast
RXF 393 renal = system: RXF 393 renal
SF-268 CNS = system: SF-268 CNS
SF-295 CNS = system: SF-295 CNS
SF-539 CNS = system: SF-539 CNS
UACC-257 melanoma = system: UACC-257 melanoma
M14 melanoma = system: M14 melanoma
HOP-92 NSCLC = system: HOP-92 NSCLC

Measured: growth

COc1ccc(-c2cc(C(=O)Nc3ccc(C)cc3)nc3[nH]c(=O)sc23)cc1
inactive: NCI-H23 lung 75.4% | NCI-H322M lung 78.5% | HOP-62 NSCLC 84.7% | NCI-H460 lung 68.8% | NCI-H522 lung 24.3% | A549/ATCC NSCLC 50.6% | 786-0 renal 65.2% | COLO 205 colon 78.8% | DU-145 prostate 89.6% | K-562 leukemia 61.9% | MALME-3M melanoma 73.3% | MDA-MB-231 breast 86.3% | RXF 393 renal 85.8% | SF-268 CNS 88.7% | SF-295 CNS 70.7% | SF-539 CNS 75.6% | UACC-257 melanoma 51.4% | M14 melanoma 70.8%

COc1ccc(-c2conc2-n2nc(-c3ccccc3)nc2-c2ccccc2)cc1
inactive: NCI-H23 lung 98.3% | NCI-H322M lung 97.6% | HOP-62 NSCLC 95.9% | NCI-H460 lung 120% | NCI-H522 lung 89.7% | A549/ATCC NSCLC 114% | 786-0 renal 107% | COLO 205 colon 112% | DU-145 prostate 119% | MALME-3M melanoma 105% | MDA-MB-231 breast 94% | RXF 393 renal 113% | SF-268 CNS 122% | SF-295 CNS 98.8% | SF-539 CNS 107% | UACC-257 melanoma 115% | M14 melanoma 98.6%

COc1cnc2c(c1)C(=O)c1c-2n(CCCNC(C)C)c(=O)c2cc(Cl)ccc12
inactive: UACC-257 melanoma 48.2%
active: NCI-H23 lung -64.5% | NCI-H322M lung -35.7% | HOP-62 NSCLC -88.4% | NCI-H460 lung -82.9% | NCI-H522 lung -79.8% | A549/ATCC NSCLC -84% | 786-0 renal -96.3% | COLO 205 colon -89.8% | DU-145 prostate -78.4% | K-562 leukemia -80% | MALME-3M melanoma -73.4% | MDA-MB-231 breast -79.7% | RXF 393 renal -77.1% | SF-268 CNS -64.2% | SF-295 CNS -77.3% | SF-539 CNS -97.3% | M14 melanoma -83.4%

COc1ccc(-c2nc3c(c(-c4ccc(Cl)cc4)nn3-c3ccccc3)c(-c3ccc(O)cc3)c2C#N)cc1
inactive: NCI-H23 lung 52.8% | NCI-H322M lung 75.5% | HOP-62 NSCLC 57.5% | NCI-H460 lung 14.1% | NCI-H522 lung 58.3% | A549/ATCC NSCLC 41.2% | COLO 205 colon 57.8% | DU-145 prostate 51.6% | K-562 leukemia 10.8% | MALME-3M melanoma 62.6% | MDA-MB-231 breast 65.6% | SF-268 CNS 46.1% | SF-539 CNS 27.6% | UACC-257 melanoma 65.4% | M14 melanoma 45.9%
active: 786-0 renal 9.2% | RXF 393 renal -12.7% | SF-295 CNS -6.26%

CCOC(=O)C1C(=O)C=C(c2ccccc2)CC1c1sc(N(C)Cc2ccccc2)nc1Cl (stereo not given)
inactive: NCI-H23 lung 89.1% | NCI-H322M lung 91.2% | HOP-62 NSCLC 85.6% | NCI-H460 lung 93.3% | NCI-H522 lung 73.5% | A549/ATCC NSCLC 83.8% | 786-0 renal 93.2% | COLO 205 colon 100% | DU-145 prostate 107% | K-562 leukemia 73% | MALME-3M melanoma 120% | MDA-MB-231 breast 82.9% | RXF 393 renal 91.7% | SF-268 CNS 89.6% | SF-295 CNS 94.4% | SF-539 CNS 105% | UACC-257 melanoma 90.3% | M14 melanoma 94.7%

Oc1ccc(-c2nnc3c4[nH]ccc4ncn23)cc1
inactive: NCI-H23 lung 91.5% | NCI-H322M lung 98.2% | HOP-62 NSCLC 100% | NCI-H460 lung 90.1% | NCI-H522 lung 81.5% | A549/ATCC NSCLC 93.7% | 786-0 renal 95.6% | COLO 205 colon 105% | DU-145 prostate 97.2% | K-562 leukemia 98.4% | MALME-3M melanoma 94.5% | MDA-MB-231 breast 92% | RXF 393 renal 113% | SF-268 CNS 103% | SF-295 CNS 101% | SF-539 CNS 101% | UACC-257 melanoma 117% | M14 melanoma 104%

CCCCOC(=O)c1cc(O)c(O)c(O)c1
active: NCI-H522 lung -1.17%
inactive: NCI-H23 lung 88.2% | NCI-H322M lung 86.5% | HOP-62 NSCLC 76.2% | NCI-H460 lung 58.9% | A549/ATCC NSCLC 64.7% | 786-0 renal 79.2% | COLO 205 colon 101% | DU-145 prostate 74% | K-562 leukemia 66.3% | MALME-3M melanoma 122% | MDA-MB-231 breast 66.4% | RXF 393 renal 82% | SF-268 CNS 53.5% | SF-295 CNS 102% | SF-539 CNS 48.5% | UACC-257 melanoma 96.4% | M14 melanoma 84.1%

CCN(CC)Cc1cc(Nc2ccnc3ccc(OC)cc23)ccc1O
active: NCI-H522 lung -1.72% | UACC-257 melanoma -17.7%
inactive: NCI-H23 lung 56% | NCI-H322M lung 38.5% | HOP-62 NSCLC 71.2% | NCI-H460 lung 20.1% | A549/ATCC NSCLC 22.5% | 786-0 renal 18.2% | COLO 205 colon 78.2% | DU-145 prostate 40.5% | K-562 leukemia 12.7% | MALME-3M melanoma 75% | MDA-MB-231 breast 58.8% | RXF 393 renal 48.9% | SF-268 CNS 53% | SF-295 CNS 79% | SF-539 CNS 64.7% | M14 melanoma 29.5%

COc1cc(OC)cc(-c2ccc(-c3ccc(C(=N)N)s3)s2)c1
active: NCI-H23 lung -75.7% | NCI-H322M lung -86.7% | HOP-62 NSCLC -88.1% | NCI-H460 lung -71.6% | HOP-92 NSCLC -71% | 786-0 renal -80.4% | COLO 205 colon -78.1% | DU-145 prostate -74.2% | K-562 leukemia -35.7% | MALME-3M melanoma -73.8% | MDA-MB-231 breast -80.5% | RXF 393 renal -73.9% | SF-268 CNS -76.5% | SF-295 CNS -78.5% | SF-539 CNS -92.2% | M14 melanoma -88.2%

CCOc1cc(/C=N\NC(=O)C[N+](C)(C)C)ccc1O
inactive: NCI-H23 lung 104% | NCI-H322M lung 123% | HOP-62 NSCLC 115% | NCI-H460 lung 114% | NCI-H522 lung 104% | A549/ATCC NSCLC 105% | 786-0 renal 113% | COLO 205 colon 119% | DU-145 prostate 116% | K-562 leukemia 73.4% | MALME-3M melanoma 115% | MDA-MB-231 breast 127% | RXF 393 renal 120% | SF-268 CNS 109% | SF-295 CNS 111% | SF-539 CNS 120% | UACC-257 melanoma 112% | M14 melanoma 118%

COc1ccc(/C(C)=N/NC(=O)c2ccc(S(C)(=O)=O)cc2)cc1OC
inactive: NCI-H23 lung 104% | NCI-H322M lung 96.5% | HOP-62 NSCLC 85.5% | NCI-H460 lung 108% | NCI-H522 lung 104% | A549/ATCC NSCLC 96.5% | 786-0 renal 94.2% | COLO 205 colon 95.3% | DU-145 prostate 95.7% | K-562 leukemia 69.5% | MALME-3M melanoma 98.1% | MDA-MB-231 breast 103% | RXF 393 renal 114% | SF-268 CNS 102% | SF-295 CNS 98.3% | SF-539 CNS 99.1% | UACC-257 melanoma 96.3% | M14 melanoma 97.4%

CCOC(=O)CCN(CCC(=O)OCC)c1ccccc1
inactive: NCI-H23 lung 101% | NCI-H322M lung 110% | HOP-62 NSCLC 86% | NCI-H460 lung 111% | NCI-H522 lung 89.8% | A549/ATCC NSCLC 99.6% | 786-0 renal 105% | COLO 205 colon 93.7% | DU-145 prostate 111% | K-562 leukemia 121% | MALME-3M melanoma 120% | MDA-MB-231 breast 111% | RXF 393 renal 81.3% | SF-268 CNS 93.6% | SF-295 CNS 107% | SF-539 CNS 92.4% | UACC-257 melanoma 96.4% | M14 melanoma 86.6%

CC(C)c1nc2ccccc2n1CC(=O)N/N=C/c1cccc(O)c1
inactive: NCI-H23 lung 101% | NCI-H322M lung 93.2% | HOP-62 NSCLC 97.4% | NCI-H460 lung 102% | NCI-H522 lung 86.6% | 786-0 renal 95.6% | COLO 205 colon 108% | DU-145 prostate 104% | K-562 leukemia 87% | MALME-3M melanoma 108% | MDA-MB-231 breast 93.4% | RXF 393 renal 104% | SF-268 CNS 99.2% | SF-295 CNS 103% | SF-539 CNS 97.6% | UACC-257 melanoma 87.7% | M14 melanoma 94.8%

Cc1ccc2c(C)c3c(ccc4ccccc43)c[n+]2c1
active: MALME-3M melanoma -8.06%
inactive: NCI-H23 lung 53.8% | NCI-H322M lung 86.5% | HOP-62 NSCLC 45.7% | NCI-H460 lung 74.3% | NCI-H522 lung 74.2% | A549/ATCC NSCLC 41.7% | 786-0 renal 70.3% | COLO 205 colon 91.5% | DU-145 prostate 85% | MDA-MB-231 breast 72.7% | RXF 393 renal 104% | SF-268 CNS 31.5% | SF-295 CNS 36.4% | SF-539 CNS 72.8% | UACC-257 melanoma 69.2% | M14 melanoma 89%

CSc1nc(N)c2[nH]c(-c3cc4ccccc4[nH]c3=O)nc2n1
inactive: NCI-H23 lung 83.9% | NCI-H322M lung 67% | HOP-62 NSCLC 115% | NCI-H460 lung 60.4% | NCI-H522 lung 57.2% | A549/ATCC NSCLC 70.8% | 786-0 renal 72.1% | COLO 205 colon 97.9% | DU-145 prostate 72.6% | K-562 leukemia 92.7% | MALME-3M melanoma 90.7% | MDA-MB-231 breast 98.8% | RXF 393 renal 76.8% | SF-268 CNS 78.2% | SF-295 CNS 99.2% | SF-539 CNS 102% | UACC-257 melanoma 104% | M14 melanoma 77.4%
